Source: PubChem BioAssay AID977630 (Broad Institute, 2014)
Out of some 1,600 compounds screened, fewer than 10 were called active. Another 48% or so got no clear call; they are omitted.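 The calls were made as follows: active = Normal-ribosome green reporter loss at least double humanized-ribosome red reporter loss, with overall culture growth inhibition under a set limit; inconclusive = no clear call, values can overlap the other calls; inactive = the rest.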 The list is a sample of the results. Measured potencies and affinities stand elsewhere.

Assay: E. coli growth inhibition, wild-type GFP versus H38 humanized RFP strain – H38 mutant RFP vs wild-type GFP, cherry-pick, dose response (AID 977630)
Conditions: mixed culture, 24 h; series mostly up to 50 µM

outcome, inactive:
CC(C)(C)NC(=O)C(c1ccncc1)N(Cc1ccc(F)cc1)C(=O)c1ccc(-c2ccccc2)[nH]1 (stereo unspecified)
Cc1ccc(C(=O)C2Oc3ccccc3C3CC(c4ccc(C)cc4)=NN23)cc1 (stereo unspecified)
Cc1nc(N2CCC(C)CC2)c(C#N)c(C)c1[N+](=O)[O-]
Cc1cc(NC(=O)CCN2C(=O)C3C4C=CC(C4)C3C2=O)ccc1Br (stereo unspecified)
CCOc1ccc2[nH]c3c(NCCN(C)C)ncnc3c2c1
Cc1ccc(S(=O)(=O)N(C(=O)c2ccncc2)c2ccc(OC(=O)c3ccncc3)cc2)c(C)c1
COc1ccc(C(NC(=O)C2CCN(CCOc3ccc(Cl)cc3Cl)CC2)c2ccccc2C)cn1 (stereo unspecified)
COc1cccc(-c2ccc(NC(=O)C3CCCN(Cc4cnn(C(C)C)c4)C3)cc2)c1 (stereo unspecified)
Cc1cccc(NC(=O)c2c(C)nn(-c3ccccc3)c2Cl)c1
CC(C)Oc1cccc(C(=O)C2CCCN(C(=O)c3cc(C(F)(F)F)[nH]n3)C2)c1 (stereo unspecified)
Cc1ccccc1-c1nc(CS(=O)(=O)CC(=O)N2CCCCC2)c(C)o1
COc1cccc(NC(=O)C(c2ccccc2)N2CCN(c3ccccn3)CC2)c1 (stereo unspecified)
COC(=O)c1ccc2nc(-c3ccc(F)cc3)c(Cc3cccc(F)c3)n2c1
COc1ccc(-c2nn(-c3ccccc3C)cc2CNCc2cccnc2)cc1F
CC1CCc2c(sc3ncn4c(SCC(=O)NCc5ccco5)nnc4c23)C1 (stereo unspecified)
CC1CN(CC(=O)Nc2nc3ccccc3s2)CC(C)O1 (stereo unspecified)
O=S(=O)(Nc1ccccc1N1CCCCC1)c1cccs1
Cc1ccn2cc(-c3cccc(NC(=O)c4cccs4)c3)nc2c1
O=S(=O)(Cc1ccc(Cl)cc1)N1CCN(Cc2ccc3c(c2)OCO3)CC1
Cc1cccc(NS(=O)(=O)c2cc3c(cc2C)NC(=O)CO3)c1
O=C(CSCc1c(Cl)cccc1Cl)NCc1ccccn1
Cc1cccc(N2CCN(Cc3nc(-c4ccc(F)cc4F)oc3C)CC2)n1
CCNc1nc(N)c(C(=O)C23CC4CC(CC(C4)C2)C3)s1
CNC(=O)c1sc(-c2ccccn2)nc1C
Cc1cc(C)c(OCCN(C)Cc2ccccc2)c(Br)c1
O=C(Nc1cc(S(=O)(=O)N2CCCCC2)ccc1N1CCCCC1)C1CC1
CCCCNC(=O)c1c(N)[nH]c(C(=O)c2ccccc2)c1-c1ccccn1
Cc1nn(S(=O)(=O)c2ccc(Cl)cc2)c(C)c1Sc1ccc([N+](=O)[O-])cc1
Cc1cccc(NC(=O)c2sc3nc(-c4ccccc4)cn3c2C)n1
COC(=O)c1ccc(CSc2nc3ccccc3s2)o1
COc1ccccc1-c1noc2ncnc(Nc3ccccc3C)c12
O=C(c1cccs1)c1c[nH]cc1-c1ccccc1
Cc1ccc(CSCC(=O)Nc2ccccc2F)cc1
COc1ccc(NC(=O)c2ccc(COc3ccccc3Br)o2)c(OC)c1
CCc1nnc(NC(=O)CSc2ncc(-c3ccccc3)[nH]2)s1
COc1cccc(NC(=O)C2CCC(CNS(=O)(=O)c3cccc4cccnc34)CC2)c1 (stereo unspecified)
CCOC(=O)c1sc(Nc2cccc(Cl)c2)nc1C
Cn1c(=O)n(C)c2cc([N+](=O)[O-])c(N3CCN(C(=O)c4cccc(F)c4)CC3)cc21
Brc1ccc(-c2nc3c4ccccc4ccn3c2Cc2ccccc2)cc1
CCN(CC)CC(=O)Nc1sc2c(c1C(=O)c1ccccc1OC)CCC2
O=S(=O)(Cc1ccco1)Cc1nc(-c2ccc(Cl)cc2)cs1
Cc1ccccc1NS(=O)(=O)c1cc(C(=O)NCCC2=CCCCC2)ccc1C
Cc1c(CCOC(=O)C23CC4CC(CC(C4)C2)C3)sc[n+]1Cc1ccccc1
O=C(CSc1nnc(-c2ccccc2F)n1C1CC1)Nc1cccnc1Cl
CSc1ccc(CN(C)CC(=O)NC(C)c2ccccc2)cc1 (stereo unspecified)
COc1cc[n+]([O-])cc1[N+](=O)[O-]
COc1ccc(OC2C(=O)N(Cc3ccc4c(c3)OCO4)C2c2sccc2C)cc1 (stereo unspecified)
COc1ccc(C(=O)C[n+]2ccc3c(c2)nc(-c2cc(OC)c(OC)cc2OC)n3C)cc1
c1coc(CSc2ncnc3c2oc2ccccc23)c1
COc1cccc(SCC(=O)N2CCN(c3ccccc3)CC2)c1
COc1ccc(C(=O)CSc2nc3ccccc3n2CC(=O)c2ccccc2)cc1
O=C(Nc1cscc1S(=O)(=O)c1ccccc1)c1ccccc1Cl
CC1Cc2ccccc2N1C(=O)CN1C(=O)NC(C)(CCc2ccccc2)C1=O (stereo unspecified)
O=C(COC(=O)c1ccc(O)cc1)Nc1ccccc1
O=S(=O)(NC1c2cccc3cccc(c23)C1Sc1ncccn1)c1ccccc1 (stereo unspecified)
O=[N+]([O-])c1ccc(/C=C/c2ccc3cccc([N+](=O)[O-])c3n2)cc1
Cc1cc(C(=O)Nc2ccc(Cl)cc2)c(C)n1Cc1cccs1
CCCCOc1ccc(-c2nnn(CCC(=O)N3CCOCC3)n2)cc1
Cc1ccnc(NS(=O)(=O)c2ccc(NC(=O)c3ccc4c(c3)OCCO4)cc2)n1
CN1N=C2c3ccccc3CCC2C1c1ccc(F)cc1 (stereo unspecified)
COc1ccc(-c2nc(NC(C)=O)sc2-c2ccccc2)cc1
Nc1ccccc1Sc1c[nH]c2ccccc12
CCc1cccc(CC)c1NC(=O)Cn1c(-c2ccc(F)cc2)noc1=O
Cc1ccc(C)c(N2CCN(C(=O)CCS(=O)(=O)c3ccc4c(c3)oc(=O)n4C)CC2)c1
CCOC(=O)c1cc2nc(-c3ccccc3)cc(C)n2n1
O=C(NCc1ccccc1)C1C(=O)Nc2ccccc2C(=O)N1c1ccc2c(c1)OCCO2 (stereo unspecified)
CSc1ccccc1NC(=O)CN(c1cccc(C)c1)S(C)(=O)=O
CC(OC(=O)COc1ccccc1)C(=O)NC1CCCC1 (stereo unspecified)
O=S(=O)(c1ccc(Cl)cc1)N1CCN=C1SCc1cccc(Cl)c1
CCCN1C(=O)C(O)(c2c(C)[nH]c3ccccc23)c2ccccc21 (stereo unspecified)
COc1ccc(CNC(=O)c2sc3nc4c(c(C(F)(F)F)c3c2N)CCC4)cc1OC
CN(Cc1ccc([N+](=O)[O-])cc1)c1ccccc1
Cc1ccc(NCC(=O)c2ccc(C)cc2)cc1
Cn1c(=O)c2c(-c3ccccc3)n(-c3cc([N+](=O)[O-])ccc3N)cc2n(C)c1=O
CC1(C(=O)NS(=O)(=O)c2cccc(C#N)c2)CCN1C(=O)C1(c2ccc(Cl)cc2)CCC1 (stereo unspecified)
C[C@@H]1CN([C@@H](C)CO)C(=O)c2cccc(NC(=O)c3nc4ccccc4s3)c2O[C@@H]1CN(C)CC1CC1
Cc1nc(-c2ccc([N+](=O)[O-])cc2)c(-c2ccccc2)o1
O=C(CN1CCN(S(=O)(=O)c2ccc(Cl)cc2)CC1)Nc1ccc2c(c1)CCC2
CC(NC(=O)c1ccncc1)c1ccc(Cl)cc1Cl (stereo unspecified)
O=C(Nc1ccn(Cc2ccc(Cl)cc2)n1)c1ccccc1
CCCOC(=O)c1ccc(NC(=O)c2nc3nc(C)cc(C)n3n2)cc1
C[C@@H]1CCCCO[C@H](CN(C)C(=O)CCCN(C)C)[C@H](C)CN([C@@H](C)CO)C(=O)c2cc(NC(=O)Nc3cccc4ccccc34)ccc2O1
CCOc1ccccc1C(=O)NCC(=O)OCCOc1cccc(Cl)c1
CCOC(=O)C(C)(C)n1nnc(-c2ccc([N+](=O)[O-])cc2)n1
O=c1c2ccccc2nc(SCc2ccccc2)n1CC1CCCO1 (stereo unspecified)
Cc1ccc(N2C(=S)NC3c4cc(Cl)ccc4OC2(C)C3C(=O)N(C)C)cc1 (stereo unspecified)
CC1(c2ccc3ccccc3c2)NC(=O)N(CC(=O)N2CCN(c3ccccc3O)CC2)C1=O (stereo unspecified)
O=C(Nc1ccc(Br)cc1)c1cccnc1N1CCCCC1
CCc1ccc2nc(SCC(=O)Nc3ccccc3N3CCOCC3)c(C#N)cc2c1
CSc1nc2ccc(NS(=O)(=O)c3ccc([N+](=O)[O-])cc3)cc2s1
COc1ccc(C2CC(c3cccs3)=Nc3ccccc3S2)cc1 (stereo unspecified)
Cc1ccccc1CSc1nnc(-c2ccccn2)n1C
CCOC(=O)c1c(C)[nH]c(C)c1S(=O)(=O)NCCN1CCN(c2ccccc2F)CC1
O=C(CSc1nnc(COc2cccc3cccnc23)o1)c1ccc(F)cc1
O=C(O)c1nn2c(C(F)(F)F)cc(-c3cccs3)nc2c1Cl
COc1ccc(CC(=O)Nc2cc(S(=O)(=O)Nc3ccc(OC)cc3)ccc2OC)cc1
COC(=O)c1sccc1NC(=O)CNC(=O)c1ccccc1
COC(=O)c1cc(C)sc1NC(=O)CC1Nc2ccccc2NC1=O (stereo unspecified)
CCOC(=O)c1cccc(OS(=O)(=O)Cc2ccccc2)c1
CCOc1ccccc1N1CC(C(=O)Nc2cccc(S(=O)(=O)N3CCCCC3)c2)CC1=O (stereo unspecified)
c1cc2cc(-c3c(-c4ccc5c(c4)OCO5)noc3-c3ccsc3)ccc2[nH]1
Cc1cc(C)cc(NC(=O)COC(=O)CC2CCCC2)c1
COc1cc(SC)ccc1C(=O)N(Cc1ccccc1)c1ccccn1
COC(=O)c1nc(-c2ccc(C)cc2)[nH]c1C(C)(C)C
O=C(O)CNC(=O)C(c1ccccc1)c1ccccc1
O=C(C[n+]1ccc(Cc2ccccc2)cc1)Nc1ccc([N+](=O)[O-])cc1Cl
